Assay outcomes: PubChem, National Center for Advancing Translational Sciences (NCATS)
RORgamma inh – blocks mouse ROR gamma transcriptional activity; P51450; Drosophila S2 Gal4-RORgamma UAS-luciferase reporter, 20 h; Potency, µM (top dose mostly 53.6 µM), without a hit: top-dose activity change, negative = inhibition, hits mostly inhibitors; 310,000 tested, 5.4% active; also: potency is read from the fitted curve at half-maximal effect; nearly all actives have a fitted effect of over 60% in size
Target sequence (P51450 whole entry, looked up, the tested form may be a part): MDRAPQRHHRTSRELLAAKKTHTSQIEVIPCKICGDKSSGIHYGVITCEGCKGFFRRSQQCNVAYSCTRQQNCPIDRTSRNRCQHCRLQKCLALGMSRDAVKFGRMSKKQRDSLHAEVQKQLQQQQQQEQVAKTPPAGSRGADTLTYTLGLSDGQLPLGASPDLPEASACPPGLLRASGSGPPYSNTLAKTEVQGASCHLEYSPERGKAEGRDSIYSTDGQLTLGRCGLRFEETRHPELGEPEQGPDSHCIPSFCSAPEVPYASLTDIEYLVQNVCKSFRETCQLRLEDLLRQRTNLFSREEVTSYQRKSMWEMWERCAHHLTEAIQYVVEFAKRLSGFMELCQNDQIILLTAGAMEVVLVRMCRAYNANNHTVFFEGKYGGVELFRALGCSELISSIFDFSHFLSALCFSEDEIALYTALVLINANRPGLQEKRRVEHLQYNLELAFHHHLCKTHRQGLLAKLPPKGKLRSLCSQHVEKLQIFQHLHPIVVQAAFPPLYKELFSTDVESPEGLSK
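ROR gamma transcriptional activity was tracked as Gal4-UAS luciferase output in stably transfected Drosophila Schneider cells, with compound added 1 hr before 700 uM copper sulfate induction and a 20 hr ambient-temperature incubation.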
ELG1 DNA repair – inhibitors of ELG1-dependent DNA repair in HEK293T cells. HEK293T ELG1-luciferase reporter, luminescence, 16 h; DNA damage induced by 5-fluorouridine. Potency, µM (doses to about 46.1 µM), for the others: at the top dose activity change, negative = inhibition, most hits filed as inhibitors. 330,000 tested, 2.3% active. AID 504467; also: potency is read from the fitted curve at half-maximal effect; nearly all actives have a fitted effect of over 55% in size
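Cells (2,000 per well) received 5-fluorouridine plus test compound or DMSO and were incubated 16 hr at 37 °C, 5% CO2. Luciferase activity was read by luminescence 30 min after ONE-Glo addition; signal suppression marked inhibition of damage-induced ELG1 function.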
IL-1B inflam inh – inflammasome signaling inhibition, IL-1 beta readout | AID 743279 | activity change, % at 57.5 µM | THP-1 LPS/ATP IL-1B secretion, AlphaLISA, 16 h; hits give low values | 360,000 tested, 4.7% active; in the data active = activity change below about -50%; inconclusive = mostly about -30% to -49%
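THP-1 cells pretreated 1 hr with compounds (up to 57.5 uM final), then stimulated with LPS (250 ng/mL final) plus ATP (1.25 mM final); secreted IL-1B measured by AlphaLISA after 16 hr, decreased signal indicating inhibition.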
Gal4-VP16 FLuc – inhibits Gal4-VP16 luciferase reporter, ROR gamma counter-screen | AID 2546 | 310,000 tested, 3.5% active | Potency, µM (top dose mostly 53.6 µM), for the others: top-dose activity, negative = inhibition, hits mostly inhibitors | Drosophila S2 Gal4-VP16 UAS-luciferase, luminescence, 20 h;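 also: Gal4-VP16 expression switched on by copper sulfate through the metallothionein promoter; potency is read from the fitted curve at half-maximal effect; nearly all actives have a fitted effect of over 50% in size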
TDP1 cell noCPT – qHTS for Inhibitors of human tyrosyl-DNA phosphodiesterase 1 (TDP1): qHTS in cells in absence of CPT; DT40 Tdp1-/- hTDP1 cells, no CPT, ATP luminescence, 48 h; Potency, µM (titrated, usually from 46.2 µM), inactives show at the top dose activity change, negative = growth inhibition, actives largely listed as inhibitors; 420,000 tested, 15% active; AID 686978, 2013; also: potency is read from the fitted curve at half-maximal effect; nearly all actives have a fitted effect of over 55% in size
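Stably hTDP1-transfected Tdp1-null chicken DT40 cells were treated with library compounds minus camptothecin and grown for at least 48 hr at 37 °C, after which cellular ATP was quantified by luminescence.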
DT40 TDP1 CPT – DT40-hTDP1 cell growth loss with CPT. 420,000 tested, 12% active. Potency, µM (top dose mostly 46.2 µM), inactives show at the highest dose activity change, negative = growth inhibition, hits mostly inhibitors. chicken DT40 Tdp1-/-;hTDP1 cells + 20 nM CPT, ATP luminescence, 48 h; also: potency is read from the fitted curve at half-maximal effect; nearly all actives have a fitted effect of over 55% in size
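Chicken DT40 Tdp1-/- cells complemented with human TDP1, 400 cells/well, exposed to compounds plus 20 nM camptothecin for at least 48 h at 37 C; viability read as ATP content by CellTiter-Glo luminescence.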
* = called active by the depositor; ? = inconclusive; / = not tested or not shown; [ ] = another dose, or the depositor's remark. Rows were chosen to be rich in hits. Some 21% of all compounds tested hit in one or more screens of this group. Unless noted, calls follow the shape of the dose curve; as a rule, active = well fitted curve in the direction sought with a large enough effect; inconclusive = small, poorly fitted or top-dose-only effect, or another doubt; inactive = no such curve, though single readings can be large; an effect the other way counts as inactive or inconclusive. % is scaled to controls: 0 for no effect and ±100 for the full control effect.

SMILES | RORgamma inh | ELG1 DNA repair | IL-1B inflam inh | Gal4-VP16 FLuc | TDP1 cell noCPT | DT40 TDP1 CPT
Cc1cccc(C(=O)N2CCOc3ccc(CN(C)Cc4cc(C5CC5)n[nH]4)cc3C2)n1 | / | / | / | / | -17% | 13%[9.04 µM]
COc1cc(CNc2ncnc3c2ncn3[C@H]2CN(Cc3cc(OC)c(OC)c(OC)c3)C[C@@H](CO)O2)cc(OC)c1OC | / | / | 18 | / | -25% | -24%
N#C/C(=C\c1ccccc1)C(=O)N(c1ccccn1)C1CCCCC1 | 2.8µM* | 16% | -98* | ? | 18µM* | ?
CCN(CC(=O)Nc1ccc(OC)cc1)C(=O)c1ccc(N2CCCC2=O)cc1 | / | 22% | -14 | / | -6% | -10%
CN1CCN(c2ncnc3ccc(-c4ccoc4)cc23)CC1 | -22% | / | / | -7% | 23µM* | 12µM*
NC(=O)C1CCN(C(=O)c2ccccc2NC(=O)c2nsc3ccccc23)CC1 | / | / | / | / | -8% | ?
CCOC(=O)N1CCN(C(=O)CSCC(=O)Nc2nc(-c3cccs3)cs2)CC1 | ? | 26µM* | -14 | -5% | ? | ?
CC(=O)COc1cccc2ccc(/C=C/c3ccc(Br)s3)nc12 | ? | 4% | 12 | -6% | ? | 21µM*
O=c1[nH]nc2c3ccccc3occ1-2 | / | / | 0 | / | 3% | 0%
CCc1cccc(NS(=O)(=O)c2ccc3c(c2)N(CC(=O)OC)C(=O)CS3)c1 | / | / | / | / | ? | 18µM*
COc1ccc(NC(=O)CCNS(=O)(=O)c2cccc3nsnc23)cc1Cl | / | / | / | / | -30% | 0%
Cc1ccc(SCc2[nH]nc3c2C2(CCSCC2)C(C#N)=C(N)O3)cc1 | -8% | 4% | -7 | 1% | -25% | -11%
O=C(N/N=C/c1ccc(Cl)cc1Cl)c1ccc2nc[nH]c2c1 | 0% | ? | -19 | 11% | ? | ?
COc1ccc(NS(=O)(=O)c2ccc3oc(=S)[nH]c3c2)cc1 | 0% | ? | 18 | -1% | 16% | -3%
COc1ccc(-c2coc3c(C(=O)NCC4CCOCC4)cccc23)c(C)c1 | / | / | -22 | / | 10µM* | 10µM*
Cc1c(C(=O)NCc2ccc3c(c2)OCO3)cnn1-c1ncc2c(n1)-c1ccccc1CC2 | / | / | / | / | -17% | -2%[9.04 µM]
Oc1c(C(c2ccccc2)N2CCC3(CC2)OCCO3)sc2nc(-c3ccco3)nn12 (configuration not stated) | / | / | / | / | -11% | -6%
Nc1cccc(C(=O)OCC(=O)Nc2cccc3c2C(=O)c2ccccc2C3=O)c1 | -40% | -7% | -18 | ? | 12µM* | ?
CCOC(=O)c1c(C)sc(-c2c(-c3ccccc3)[nH]c3[nH]c(=O)[nH]c(=O)c23)c1O | / | / | / | / | -15% | -5%
COc1ccccc1NC(=O)CSc1nc2c(oc3ccccc32)c(=O)n1Cc1ccco1 | / | / | / | / | ? | 15µM*
COc1ccccc1CNC(=O)C1CCN(S(=O)(=O)N2CCCCC2)CC1 | ? | 1% | 0 | -3%[0.365 µM] | -14% | -2%
CCN(CC)c1ncnc2c1sc1nc(N3CCOCC3)c3c(c12)CCC3 | 6% | ? | / | 1% | / | /
Cc1cc(SCC(=O)NN=C2CCN(C(C)C)CC2)c(C)cc1Br | -38% | -1% | 2 | -2% | -26% | -27%
COc1ccc(NC(=O)C2CCCN(C(=O)c3ccc(Cl)cc3)C2)cc1Cl (configuration not stated) | / | ? | ? | / | 18µM* | 21µM*
O=C(NNC(=O)c1ccc([N+](=O)[O-])o1)c1ccccc1 | 11µM* | -18% | -15 | 18µM* | ? | ?
